SMILES strings stand for the structures. Inconclusive results are not listed. Active and inactive are the calls of the source. Rule for the calls, unless noted: active = hit-call score of the fitted dose curve at least 0.9, where 1 is the maximum; inactive = score below 0.9.

The target in assay [1] is Estrogen receptor (Homo sapiens) (UniProt P03372). Briefly: ATG_ERa_TRANS: Attagene TRANS-FACTORIAL HepG2 Assay for human Estrogen Receptor alpha (ERa) (AID 2282970; active = hit-call score of the fitted dose curve at least 0.9, where 1 is the maximum). Particulars: HepG2 Attagene TRANS ERa GAL4 reporter, mRNA. The procedure, abridged: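 One of 30 multiplexed endpoints from a HepG2 TRANS system, this one reports ERa-Gal4-driven reporter mRNA. Transcripts were quantified 24 hours post-dosing by fluorescent RT-PCR and capillary electrophoresis, with activity scored as induction over DMSO.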
Sequence of Estrogen receptor (Homo sapiens) (P03372 whole entry, looked up, the tested form may be a part): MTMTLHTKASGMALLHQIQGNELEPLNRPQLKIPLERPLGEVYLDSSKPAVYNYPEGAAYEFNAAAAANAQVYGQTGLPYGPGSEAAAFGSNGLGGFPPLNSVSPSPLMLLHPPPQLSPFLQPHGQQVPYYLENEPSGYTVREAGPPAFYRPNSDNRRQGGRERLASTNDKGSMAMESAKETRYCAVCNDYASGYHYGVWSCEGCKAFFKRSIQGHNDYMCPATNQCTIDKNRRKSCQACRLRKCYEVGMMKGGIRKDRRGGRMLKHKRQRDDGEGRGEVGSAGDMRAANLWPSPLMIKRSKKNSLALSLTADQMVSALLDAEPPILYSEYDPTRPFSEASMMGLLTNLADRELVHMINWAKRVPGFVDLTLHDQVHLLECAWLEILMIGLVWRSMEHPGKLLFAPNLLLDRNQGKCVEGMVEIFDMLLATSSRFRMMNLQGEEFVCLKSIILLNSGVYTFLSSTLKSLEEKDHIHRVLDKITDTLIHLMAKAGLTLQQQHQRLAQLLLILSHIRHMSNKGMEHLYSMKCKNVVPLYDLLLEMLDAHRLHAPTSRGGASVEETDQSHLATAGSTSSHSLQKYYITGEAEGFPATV

Read-out in assay [2]: Human Leukocyte Antigen - DR isotype (HLADR), HLA-DRA (gene 3122)
Briefly: BSK_3C_HLADR: BioMAP Diversity Plus: 3C Assay for Human Leukocyte Antigen - DR isotype (HLADR) Biomarker Activity (AID 2283019). Conditions: primary human endothelial cells (HUVEC); actives raise or lower the signal. The procedure, abridged: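 Primary human umbilical vein endothelial cells (3C system) were dosed with compound and cell-surface HLA-DR was quantified by ELISA at 24 h. Activity was fitted bidirectionally against DMSO as negative control and baseline.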

Read-out in assay [3]: Vascular endothelial growth factor receptor 2 (Homo sapiens) (UniProt P35968)
Briefly: BSK_4H_VEGFRII: BioMAP Diversity Plus: 4H Assay for Vascular endothelial growth factor receptor 2 (VEGFR2) Biomarker Activity (AID 2283031).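 For AC50: cell-surface VEGFR2 protein level quantified by ELISA.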 Conditions: primary human endothelial cells (HUVEC); actives raise or lower the signal. The procedure, abridged:
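Primary human umbilical vein endothelial cells in the BioMAP 4H system were dosed with test chemical, and 24 h later VEGFRII was measured by ELISA. Activity was fitted bidirectionally against DMSO as negative control and baseline.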

Read-out in assay [4]: Interleukin-8 (IL8), CXCL8 (gene 3576)
Kind of assay: BSK_CASM3C_IL8: BioMAP Diversity Plus: CASM3C Assay for Interleukin-8 (IL8) Biomarker Activity (AID 2283042).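 Note: IL-8 protein level quantified by ELISA.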 Conditions: primary human coronary artery smooth muscle cells; actives raise or lower the signal.

Read-out in assay [5]: Monokine induced gamma interferon (MIG), CXCL9 (gene 4283)
Briefly: BSK_CASM3C_MIG: BioMAP Diversity Plus: CASM3C Assay for Monokine induced gamma interferon (MIG) Biomarker Activity (AID 2283048).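 Note: MIG protein level measured by ELISA.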 Particulars: primary human coronary artery smooth muscle cells; actives raise or lower the signal.

Read-out in assay [6]: Urokinase-type plasminogen activator receptor (uPAR), PLAUR (gene 5329)
Kind of assay: BSK_CASM3C_uPAR: BioMAP Diversity Plus: CASM3C Assay for Urokinase-type plasminogen activator receptor (uPAR) Biomarker Activity (AID 2283054).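 Note: cell-surface uPAR protein level quantified by ELISA.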 Particulars: primary human coronary artery smooth muscle cells; actives raise or lower the signal.

Read-out in assay [7]: Tissue Factor, F3 (gene 2152)
Briefly: BSK_LPS_TissueFactor: BioMAP Diversity Plus: LPS Assay for Tissue Factor Biomarker Activity (AID 2283084). Particulars: primary human HUVEC with PBMC; actives raise or lower the signal. Summed up:
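Human umbilical vein endothelial cells co-cultured with peripheral blood mononuclear cells were dosed and stimulated with LPS. Cell-surface CD142 was quantified by ELISA at 24 h. Activity was fitted bidirectionally against DMSO baseline.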

Read-out in assay [8]: Vascular cell adhesion molecule 1 (VCAM1), VCAM1 (gene 7412)
Briefly: BSK_LPS_VCAM1: BioMAP Diversity Plus: LPS Assay for Vascular cell adhesion molecule 1 (VCAM1) Biomarker Activity (AID 2283086). Conditions: primary human HUVEC with PBMC; actives raise or lower the signal. Summed up:
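VCAM-1 quantified by ELISA in an LPS-activated co-culture of human endothelial cells and peripheral blood mononuclear cells, read 24 h post-treatment. Fitted in both directions versus DMSO; parallel SRB staining flags overt cytotoxicity.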

Read-out in another assay: CD40, CD40 (gene 958)
Kind of assay: BSK_SAg_CD40: BioMAP Diversity Plus: SAg Assay for CD40 Biomarker Activity (AID 2283088). Conditions: primary human HUVEC with PBMC; actives raise or lower the signal. The procedure, abridged: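 Human umbilical vein endothelial cells co-cultured with PBMC; CD40 levels measured by ELISA with fluorescence read-out 24 h after chemical dosing. Gain or loss of signal fitted bidirectionally against DMSO baseline.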

Read-out in assay [9]: Interleukin-8 (IL8), CXCL8 (gene 3576)
Kind of assay: BSK_SAg_IL8: BioMAP Diversity Plus: SAg Assay for Interleukin-8 (IL8) Biomarker Activity (AID 2283094). Conditions: primary human HUVEC with PBMC; actives raise or lower the signal. Summed up:
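ELISA readout of IL-8 from a superantigen-activated endothelial/PBMC primary human co-culture, taken 24 h post-dosing and fitted in both directions against DMSO; parallel SRB total-protein staining flags overt cytotoxicity.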

A short description of assay [10]: BSK_SAg_SRB: Viability Assessment in the BioMAP Diversity Plus: SAg Assay (AID 2283096).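 Note: cells read one day after compound addition; hits may be either gain or loss of signal compared with DMSO.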 Particulars: primary human HUVEC with PBMC. Summed up:
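This overt-cytotoxicity endpoint quantifies protein in human endothelial/PBMC co-cultures at 24 h using SRB absorbance (560 nm) after trichloroacetic acid fixation. Values reflect signal change from the DMSO negative control, fitted bidirectionally.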

The nature of assay [11]: BSK_BT_PBMCCytotoxicity: PBMC Cytotoxicity Assessment in the BioMAP Diversity Plus: BT Assay (AID 2284225).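 Note: PBMC viability measured by Alamar Blue dye reduction fluorescence.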 Particulars: primary human B cells with PBMC. Summed up:
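Viability by Alamar Blue reduction (6 h, ex/em 546/580 nm) after 90 h culture of SEB/TSST-1-activated PBMC (20 ng/mL each) given compound 1 h before activation. DMSO served as baseline for curve fitting.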

Read-out in assay [12]: Secreted IgG (sIgG), gene 3500
Kind of assay: BSK_BT_sIgG: BioMAP Diversity Plus: BT Assay for Secreted IgG (sIgG) Biomarker Activity (AID 2284226). Particulars: primary human B cells with PBMC. The procedure, abridged: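 ELISA quantitation of secreted IgG from human B cells co-cultured with PBMC, sampled 24 h post-dosing. Values fitted relative to DMSO vehicle as baseline, positive fitting direction.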

Assay [13] can be described thus: BSK_BT_Bcell_Proliferation: Viability Assessment in the BioMAP Diversity Plus: BT Assay for B cell Proliferation (AID 2284227). Particulars: primary human B cells with PBMC. The procedure, abridged:
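SRB-based protein staining (0.1% SRB after 10% TCA fixation, 560 nm) quantifies proliferation in human B cells co-cultured with PBMC, 72 h post-dosing, with signal gain scored relative to DMSO negative control.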

Read-out in assay [14]: Interleukin 17A (IL17A), IL17A (gene 3605)
Kind of assay: BSK_BT_xIL17A: BioMAP Diversity Plus: BT Assay for Interleukin 17A (IL17A) Biomarker Activity (AID 2284229). Particulars: primary human B cells with PBMC. Summed up:
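B cells co-cultured with PBMC were exposed to test chemicals, and secreted IL-17A was quantified 24 h after dosing by Luminex xMAP bead immunoassay. Activity was fitted in the gain direction against DMSO as baseline.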

Read-out in assay [15]: Collagen III, COL3A1 (gene 1281)
Kind of assay: BSK_MyoF_CollagenIII: BioMAP Diversity Plus: MyoF Assay for Collagen III Biomarker Activity (AID 2284239). Particulars: primary human lung fibroblasts. Summed up: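 Human lung fibroblasts were dosed with chemicals and, 24 hours later, collagen III was measured by ELISA. Activity was fitted in the positive direction against the DMSO negative-control baseline.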

Read-out in assay [16]: Interleukin 2 (IL2), IL2 (gene 3558)
Kind of assay: BSK_BT_xIL2: BioMAP Diversity Plus: BT Assay for Interleukin 2 (IL2) Biomarker Activity (AID 2284245). Conditions: primary human B cells with PBMC. The procedure, abridged: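 Secreted IL-2 was read by Luminex xMAP from B cells co-cultured with PBMC (human primary) 24 h post-dosing; activity was analysed as gain of signal relative to DMSO vehicle.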

Read-out in assay [17]: Collagen IV, COL4A1 (gene 1282)
Briefly: BSK_MyoF_CollagenIV: BioMAP Diversity Plus: MyoF Assay for Collagen IV Biomarker Activity (AID 2284247). Conditions: primary human lung fibroblasts. Summed up:
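Collagen IV quantified by ELISA in human lung fibroblast cultures 24 h after chemical treatment, with DMSO as baseline. Parallel SRB staining (0.1% SRB after TCA fixation, 560 nm) flags overt cytotoxicity.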

Read-out in assay [18]: Plasminogen activator inhibitor-1 (PAI1), SERPINE1 (gene 5054)
Kind of assay: BSK_MyoF_PAI1: BioMAP Diversity Plus: MyoF Assay for Plasminogen activator inhibitor-1 (PAI1) Biomarker Activity (AID 2284256).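 Note: PAI-1 protein level measured by ELISA in fibroblast cultures; PAI-1 read 24 h after compound addition.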 Particulars: primary human lung fibroblasts. Summed up:
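ELISA read-out of PAI-1 from primary human lung fibroblast cultures 24 h after dosing; gain-of-signal fit versus DMSO control.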

Read-out in assay [19]: Matrix Metallopeptidase 1 (MMP1), MMP1 (gene 4312)
Briefly: BSK_MyoF_MMP1: BioMAP Diversity Plus: MyoF Assay for Matrix Metallopeptidase 1 (MMP1) Biomarker Activity (AID 2284268). Conditions: primary human lung fibroblasts. The procedure, abridged: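 ELISA readout of MMP1 in primary human lung fibroblast cultures, 24 h post-dosing. Gain of signal versus DMSO vehicle control defines activity. Parallel SRB staining (0.1% after 10% TCA fixation, 560 nm) flags overt cytotoxicity.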

For `O=C(O)COc1ccccc1`, the compound was called inactive in assay [1].

Take `O=S(=O)(c1ccccc1)c1ccccc1`: the outcome in assay [2], in [3], in [4], in assay [5], in assay [6] and in assay [7] was inactive. Besides, the outcome in [8] is “inactive”; with CD40, CD40 (gene 958), “inactive”; in [9] it was “inactive”; in assay [10], “inactive”; in [11] it was “inactive”; in assay [12] it was “inactive”. Also, the result in assay [13], in assay [14], in [15], in assay [16], in assay [17] and in assay [18] was inactive. For the same compound, the outcome in [19] was inactive.

Take `COC(C)(C)CCC[C@H](C)C/C=C/C(C)=C/C(=O)OC(C)C`: the AC50 in assay [2] is 28.3 µM (active); in [3], 32 µM (active); in [5] it was 29.9 µM (active); in [6], 31.2 µM (active); in assay [7], 26.8 µM (active); in [8], 27.4 µM (active). The concentration at half-maximal activity (AC50) in the assay with CD40, CD40 (gene 958) is 26.8 µM (active); in assay [10], 33.3 µM (active); in assay [11], 20 µM (active); in [12], 13.4 µM (active); in assay [13], 28.8 µM (active); in [14], 13.4 µM (active). Further, the AC50 in assay [16] is 28.4 µM (active); in assay [19], 26.9 µM (active). In addition, the outcome in assay [4], in [9], in [15], in [17] and in [18] was inactive.

Regarding `Cc1cc(C)c(C2=C(OC(=O)CC(C)(C)C)C3(CCCC3)OC2=O)c(C)c1`, in assay [1], the call was inactive.

Regarding `Nc1ccc(-c2ccc(N)c(N)c2)cc1N`, the outcome was “inactive” in assay [3]; “inactive” in assay [4]; “inactive” in [6]; “inactive” in assay [7]; “inactive” with CD40, CD40 (gene 958); “inactive” in assay [9]. Also, the result in assay [10], in assay [11], in [13], in [14], in assay [15] and in assay [16] was inactive. Further, the outcome in assay [17], in assay [18] and in assay [19] was inactive. The figures for the AC50 in assay [8] and in assay [12] were 20 µM (active) and 15.4 µM (active), respectively.

For the compound `CSc1nc(N=[N+]=[N-])nc(NC(C)C)n1`, the result in assay [1] was inactive.

As for `Nc1ccccc1C(=O)Oc1ccc2ccccc2c1`, the AC50 in assay [1] is 12.8 µM (active).

Turning to `BrCBr`, the result in assay [1] was inactive.

By AC50 is commonly meant the concentration giving half of the maximal activity seen.
